# Data taken from the supplement of paper PMC8728848.
# Only a selection was taken, and the strongest signals are over-represented in it overall.
# What was measured:
# Experiment in all cases: glycan array binding signal (z-score within array); higher = stronger binding
# Settings in all cases: glycan notation: IUPAC condensed, linker removed
# [1] = molecular target: Fuc(a1-2)Gal(b1-3)GalNAc(a1-3)[Fuc(a1-2)]Gal(b1-4)Glc
# In short: (§1)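 The binding signal is a Z-score computed within each array. Data were drawn from 3228 arrays in the Consortium for Functional Glycomics database, restricted to those with a known protein sequence. Scores were averaged over arrays of the same protein sequence at different concentrations or buffers, and over linkers, and negative values can be taken as non-binding.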
# [2] = molecular target: Fuc(a1-2)Gal(b1-3)GlcNAc(b1-3)GalNAc
# In short: as §1
# [3] = molecular target: Fuc(a1-2)Gal(b1-4)GlcNAc(b1-2)Man(a1-3)[Fuc(a1-2)Gal(b1-4)GlcNAc(b1-2)Man(a1-6)]Man(b1-4)GlcNAc(b1-4)[Fuc(a1-6)]GlcNAc
# In short: as §1
# [4] = molecular target: Fuc(a1-2)Gal(b1-4)GlcNAc6S
# In short: as §1
# [5] = molecular target: Fuc(a1-2)[Gal(a1-3)]Gal(b1-3)GalNAc(b1-3)Gal(a1-4)Gal(b1-4)Glc
# In short: as §1
# [6] = molecular target: Fuc(a1-2)[Gal(a1-3)]Gal(b1-3)GlcNAc(b1-6)GalNAc
# In short: as §1
# [7] = molecular target: Fuc(a1-2)[Gal(a1-3)]Gal(b1-4)GlcNAc(b1-2)Man(a1-3)[Fuc(a1-2)[Gal(a1-3)]Gal(b1-4)GlcNAc(b1-2)Man(a1-6)]Man(b1-4)GlcNAc(b1-4)GlcNAc
# In short: as §1
# [8] = molecular target: Fuc(a1-2)[Gal(a1-3)]Gal(b1-4)GlcNAc(b1-6)GalNAc
# In short: as §1
# [9] = molecular target: Fuc(a1-2)[GalNAc(a1-3)]Gal(b1-3)GlcNAc
# In short: as §1
# [10] = molecular target: Fuc(a1-2)[GalNAc(a1-3)]Gal(b1-4)GlcNAc(b1-2)Man(a1-3)[Fuc(a1-2)[GalNAc(a1-3)]Gal(b1-4)GlcNAc(b1-2)Man(a1-6)]Man(b1-4)GlcNAc(b1-4)GlcNAc
# In short: as §1
# [11] = molecular target: Fuc(a1-2)[GalNAc(a1-3)]Gal(b1-4)[Fuc(a1-3)]GlcNAc(b1-3)GalNAc
# In short: as §1
# Fuc(a1-3)GlcNAc = molecular target: Fuc(a1-3)GlcNAc
# In short: as §1
# [12] = molecular target: Fuc(a1-3)[Gal(b1-4)]GlcNAc(b1-4)Gal(b1-4)[Fuc(a1-3)]GlcNAc
# In short: as §1
# [13] = molecular target: Fuc(a1-3)[Gal(b1-4)]GlcNAc(b1-6)[Gal(b1-3)GlcNAc(b1-3)]Gal(b1-4)Glc
# In short: as §1
# Gal(a1-4)Gal(b1-4)GlcNAc = molecular target: Gal(a1-4)Gal(b1-4)GlcNAc
# In short: as §1
# [14] = molecular target: Gal(b1-3)Gal(b1-4)GlcNAc(b1-2)Man(a1-3)[Gal(b1-3)Gal(b1-4)GlcNAc(b1-2)Man(a1-6)]Man(b1-4)GlcNAc(b1-4)GlcNAc
# In short: as §1
# [15] = molecular target: Gal(b1-3)GlcNAc(b1-3)Gal(b1-4)GlcNAc(b1-2)Man(a1-3)[Gal(b1-3)GlcNAc(b1-3)Gal(b1-4)GlcNAc(b1-2)Man(a1-6)]Man(b1-4)GlcNAc(b1-4)GlcNAc
# In short: as §1
# [16] = molecular target: Gal(b1-3)[Fuc(a1-4)]GlcNAc(b1-6)GalNAc
# In short: as §1
# [17] = molecular target: Gal(b1-3)[Neu5Ac(a2-6)]GalNAc
# In short: as §1
# [18] = molecular target: Gal(b1-4)GlcNAc(b1-2)Man(a1-3)[Gal(b1-4)GlcNAc(b1-2)Man(a1-6)]Man(b1-4)GlcNAc(b1-4)GlcNAc
# In short: as §1
# [19] = molecular target: Gal(b1-4)GlcNAc(b1-2)Man(a1-3)[Gal(b1-4)GlcNAc(b1-2)Man(a1-6)][Gal(b1-4)GlcNAc(b1-4)]Man(b1-4)GlcNAc(b1-4)[Fuc(a1-6)]GlcNAc
# In short: as §1
# [20] = molecular target: Gal(b1-4)GlcNAc(b1-2)Man(a1-6)[Man(a1-3)]Man(b1-4)GlcNAc(b1-4)GlcNAc
# In short: as §1
# [21] = molecular target: Gal(b1-4)GlcNAc(b1-2)[Gal(b1-4)GlcNAc(b1-4)]Man(a1-3)[Gal(b1-4)GlcNAc(b1-2)[Gal(b1-4)GlcNAc(b1-6)]Man(a1-6)]Man(b1-4)GlcNAc(b1-4)GlcNAc
# In short: as §1
# [22] = molecular target: Gal(b1-4)GlcNAc(b1-2)[Gal(b1-4)GlcNAc(b1-6)]Man(a1-6)[GlcNAc(b1-4)][Gal(b1-4)GlcNAc(b1-2)Man(a1-3)]Man(b1-4)GlcNAc(b1-4)GlcNAc
# In short: as §1
# [23] = molecular target: Gal(b1-4)GlcNAc(b1-3)Gal(b1-4)GlcNAc(b1-3)Gal(b1-4)GlcNAc(b1-3)Gal(b1-4)GlcNAc(b1-2)[Gal(b1-4)GlcNAc(b1-3)Gal(b1-4)GlcNAc(b1-3)Gal(b1-4)GlcNAc(b1-3)Gal(b1-4)GlcNAc(b1-6)]Man(a1-6)[Gal(b1-4)GlcNAc(b1-3)Gal(b1-4)GlcNAc(b1-3)Gal(b1-4)GlcNAc(b1-3)Gal(b1-4)GlcNAc(b1-2)Man(a1-3)]Man(b1-4)GlcNAc(b1-4)[Fuc(a1-6)]GlcNAc
# In short: as §1
# [24] = molecular target: Gal(b1-4)GlcNAc(b1-3)Gal(b1-4)GlcNAc(b1-3)Gal(b1-4)GlcNAc(b1-3)Gal(b1-4)GlcNAc(b1-3)Gal(b1-4)GlcNAc(b1-2)Man(a1-3)[Gal(b1-4)GlcNAc(b1-3)Gal(b1-4)GlcNAc(b1-3)Gal(b1-4)GlcNAc(b1-3)Gal(b1-4)GlcNAc(b1-3)Gal(b1-4)GlcNAc(b1-2)Man(a1-6)]Man(b1-4)GlcNAc(b1-4)GlcNAc
# In short: as §1
# [25] = molecular target: Gal(b1-4)GlcNAc(b1-3)Gal(b1-4)GlcNAc(b1-3)Gal(b1-4)GlcNAc(b1-3)Gal(b1-4)GlcNAc(b1-3)Gal(b1-4)GlcNAc(b1-2)Man(a1-3)[Gal(b1-4)GlcNAc(b1-3)Gal(b1-4)GlcNAc(b1-3)Gal(b1-4)GlcNAc(b1-3)Gal(b1-4)GlcNAc(b1-3)Gal(b1-4)GlcNAc(b1-2)Man(a1-6)]Man(b1-4)GlcNAc(b1-4)[Fuc(a1-6)]GlcNAc
# In short: as §1
binder,measurement,setting,value
"Gal 9 (Homo sapiens), O00182 (protein) MAFSGSQAPYLSPAVPFSGTIQGGLQDGLQITVNGTVLSSSGTRFAVNFQTGFSGNDIAFHFNPRFEDGGYVVCNTRQNGSWGPEERKTHMPFQKGMPFDLCFLVQSSDFKVMVNGILFVQYFHRVPFHRVDTISVNGSVQLSYISFQNPRTVPVQPAFSTVPFSQPVCFPPRPRGRRQKPPGVWPANPAPITQTVIHTVQSAPGQMFSTPAIPPMMYPHPAYPMPFITTILGGLYPSKSILLSGTVLPSAQRFHINLCSGNHIAFHLNPRFDENAVVRNTQIDNSWGSEERSLPRKMPFVRGQSFSVWILCEAHCLKVAVDGQHLFEYYHRLRNLPTINRLEVGGDIQLTHVQT",glycan array binding signal (z-score),[1],-0.317
same,glycan array binding signal (z-score),[2],-0.3
same,glycan array binding signal (z-score),[3],-0.322
same,glycan array binding signal (z-score),[4],0.06
same,glycan array binding signal (z-score),[5],-0.307
same,glycan array binding signal (z-score),[6],-0.233
same,glycan array binding signal (z-score),[7],0.9
same,glycan array binding signal (z-score),[8],-0.307
same,glycan array binding signal (z-score),[9],0.055
same,glycan array binding signal (z-score),[10],4.39
same,glycan array binding signal (z-score),[11],-0.288
same,glycan array binding signal (z-score),Fuc(a1-3)GlcNAc,-0.32
same,glycan array binding signal (z-score),[12],-0.303
same,glycan array binding signal (z-score),[13],-0.236
same,glycan array binding signal (z-score),Gal(a1-4)Gal(b1-4)GlcNAc,-0.299
same,glycan array binding signal (z-score),[14],6
same,glycan array binding signal (z-score),[15],4.53
same,glycan array binding signal (z-score),[16],-0.282
same,glycan array binding signal (z-score),[17],-0.315
same,glycan array binding signal (z-score),[18],2.94
same,glycan array binding signal (z-score),[19],-0.269
same,glycan array binding signal (z-score),[20],0.09
same,glycan array binding signal (z-score),[21],4.71
same,glycan array binding signal (z-score),[22],3.87
same,glycan array binding signal (z-score),[23],9.56
same,glycan array binding signal (z-score),[24],4.95
same,glycan array binding signal (z-score),[25],4.2
